Screening results (PubChem)
DT40 TDP1 CPT: qHTS for Inhibitors of human tyrosyl-DNA phosphodiesterase 1 (TDP1): qHTS in cells in presence of CPT; chicken DT40 Tdp1-/-;hTDP1 cells + 20 nM CPT, ATP luminescence, 48 h; Potency, µM (top dose mostly 46.2 µM), for the others: at the top dose activity change, negative = growth inhibition, hits mostly inhibitors; 420,000 tested, 12% active; note: potency is the fitted concentration of half-maximal effect; nearly all actives have a fitted effect of over 55% in size
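Chicken DT40 Tdp1-/- cells stably complemented with human TDP1 were seeded at 400 cells/well in medium containing 20 nM camptothecin, exposed to pin-transferred compounds, and grown at 37 °C for at least 48 hr. Viability was read as ATP luminescence.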
DT40 TDP1 no CPT: qHTS for Inhibitors of human tyrosyl-DNA phosphodiesterase 1 (TDP1): qHTS in cells in absence of CPT | DT40 Tdp1-/- hTDP1 cells, no CPT, ATP luminescence, 48 h | Potency, µM (highest dose often 46.2 µM), for the others: at the highest dose activity change, negative = growth inhibition, hits mostly inhibitors | 420,000 tested, 15% active; note: potency is the fitted concentration of half-maximal effect; nearly all actives have a fitted effect of over 55% in size
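Stably hTDP1-transfected Tdp1-null chicken DT40 cells were treated with library compounds minus camptothecin and grown for at least 48 hr at 37 °C, after which cellular ATP was quantified by luminescence.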
12-LOX inh: Primary qHTS assay for inhibitors of human arachidonate 12S-lipoxygenase (ALOX12): Round 2. Polyunsaturated fatty acid lipoxygenase ALOX12 (Homo sapiens), P18054. purified 12hLO, xylenol orange hydroperoxide absorbance. Potency, µM (top dose mostly 108 µM), for inactives: at the highest dose activity change, negative = inhibition, usual class: inhibitors. 580,000 tested, 1.1% active; note: potency is the fitted concentration of half-maximal effect
Target sequence (P18054 whole entry, looked up): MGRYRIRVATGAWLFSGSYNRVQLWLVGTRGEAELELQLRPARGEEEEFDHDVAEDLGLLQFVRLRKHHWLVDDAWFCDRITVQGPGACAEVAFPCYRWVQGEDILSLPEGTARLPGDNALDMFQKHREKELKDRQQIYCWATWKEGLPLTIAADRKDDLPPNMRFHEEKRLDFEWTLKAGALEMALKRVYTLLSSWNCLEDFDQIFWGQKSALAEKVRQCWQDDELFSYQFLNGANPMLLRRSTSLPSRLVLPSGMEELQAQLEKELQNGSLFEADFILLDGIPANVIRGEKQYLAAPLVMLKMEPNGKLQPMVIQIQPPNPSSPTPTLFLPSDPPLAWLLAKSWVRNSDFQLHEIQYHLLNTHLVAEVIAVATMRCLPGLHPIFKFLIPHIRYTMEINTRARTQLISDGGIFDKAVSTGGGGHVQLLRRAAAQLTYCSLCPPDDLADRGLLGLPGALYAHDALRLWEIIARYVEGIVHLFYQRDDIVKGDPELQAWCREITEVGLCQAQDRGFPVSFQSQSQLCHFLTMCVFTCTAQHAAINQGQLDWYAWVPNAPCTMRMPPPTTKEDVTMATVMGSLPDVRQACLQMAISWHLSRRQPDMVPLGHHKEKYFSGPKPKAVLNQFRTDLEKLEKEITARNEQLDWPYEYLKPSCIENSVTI
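Purified human 12hLO at 150 nM in 25 mM Hepes, 0.01% Triton X-100, pH 7.0, preincubated 15 min at room temperature with compound. Reaction started with 40 uM arachidonic acid, 30 min at room temperature. Hydroperoxide measured by Fe-xylenol orange, 573/405 nm absorbance ratio.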
HT1080 IDH1KD tx: qHTS for induction of synthetic lethality in tumor cells producing 2HG: qHTS for the HT-1080-IDH1KD cell line; HT-1080 IDH1 knockdown viability, ATP luminescence, 48 h; Potency, µM (series often up to 46.1 µM), for inactives: at the top dose activity, negative = toxicity, usual class: cytotoxic; 360,000 tested, 2% active;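 note: potency is the fitted concentration of half-maximal effect; 0% = DMSO wells and -100% = cell-free medium wells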
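Viability of IDH1-knockdown HT-1080 fibrosarcoma cells was assessed by CellTiter-Glo after 48 h at 37 °C with titrated compound; concentration-effect curves were classified by fit quality and response size.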
HT1080NT lethal: qHTS for induction of synthetic lethality in tumor cells producing 2HG: qHTS for the HT-1080-NT fibrosarcoma cell line. 360,000 tested, 1.6% active. HT-1080-NT fibrosarcoma viability, CellTiter-Glo ATP luminescence, 48 h. Potency, µM (doses to about 46.1 µM), for the others: top-dose activity, negative = less viability, usual class: cytotoxic;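 note: NT is the 2HG producing partner of a matched IDH1 knockdown line; potency is the fitted concentration of half-maximal effect; 0% = DMSO-treated cells and -100% = media-only wells without cells; nearly all actives have a fitted effect of over 55% in size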
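Viability of the 2HG-overproducing fibrosarcoma line after 48 hours of compound exposure at 37 degrees C was determined by luminescence with CellTiter-Glo, and concentration-effect curves were then fitted and categorized.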
IL1B secr inh: qHTS for Inhibitors of Inflammasome Signaling: IL-1-beta AlphaLISA Primary Screen; THP-1 LPS/ATP IL-1B secretion, AlphaLISA, 16 h; active compounds read low; activity change, % at 57.5 µM; 360,000 tested, 4.7% active; in the data active = activity change below about -50%; inconclusive = mostly about -30% to -49%
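THP-1 cells pretreated 1 hr with compounds (up to 57.5 uM final), then stimulated with LPS (250 ng/mL final) plus ATP (1.25 mM final); secreted IL-1B measured by AlphaLISA after 16 hr, decreased signal indicating inhibition.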
* = called active by the depositor; i = inactive; ? = inconclusive; · = no result shown; ! = not confirmed by another sample; [ ] = dose if it differs, or a comment. This is one part of a sample in which hits are shown more often than they occur. Unless noted, calls come from the whole dose curve; as a rule, active = well fitted curve in the direction sought with a large enough effect; inconclusive = small, poorly fitted or top-dose-only effect, or another doubt; inactive = no such curve, though single readings can be large; an effect the other way counts as inactive or inconclusive. Unless noted, % is set by controls: 0 for no effect and ±100 for the full control effect.

SMILES | DT40 TDP1 CPT | DT40 TDP1 no CPT | 12-LOX inh | HT1080 IDH1KD tx | HT1080NT lethal | IL1B secr inh
CCC/C(O)=C1\C(=O)CC(C)(C)CC1=Nc1ccc(OC)cc1 | ? | 14.6µM* | -1.3% | -3.8% | -14.7% | -20.0
N#CCN(C(=O)c1cc2ccccc2s1)C1CC1 | · | · | 19.9% | · | · | ·
CCCCOCCCNC(=O)C[C@@H]1C[C@@]2(C(=O)OCC)CCC=C2N(Cc2ccc(Cl)cc2Cl)C1=O | 20.6µM* | 14.6µM* | -18.8% | ? | ? | -89.4*
COC(=O)C(Cc1ccccc1)NC(=S)NC(=O)c1ccccc1 (configuration not stated) | ? | 18.4µM* | ? | -2.2% | -13.6% | 8.5
Nc1c(C(=O)Nc2ccc(OC(F)(F)F)cc2)sc2nc(-c3ccncc3)ccc12 | 10.3µM* | 6.51µM* | -15.5% | · | · | ·
CCS(=O)(=O)N1CC(=O)N(c2cc(C)ccc2C)C(C)(C(=O)NC2CCCCC2)C1 (configuration not stated) | -18.7% | -1.8% | -21.3% | · | · | ·
Oc1c(Cl)cc(Cl)cc1C1=NNC(c2ccc(Cl)cc2)C1 (configuration not stated) | -34.7% | ? | · | -20.2% | 0.5% | -3.1
COc1ccc(S(=O)(=O)c2c(N)n(Cc3ccco3)c3nc4ccccc4nc23)cc1 | 18.4µM* | -86.3% | 0.4% | -22.5% | -13.6% | -6.0
Cc1nc2ccccc2n1Cc1ccc(Cl)cc1 | 10.3µM*! | 7.31µM* | 23.1% | ? | ? | -13.9
Cc1c(CCC(C)C)c(=O)oc2cc(OCCC(C)C)ccc12 | · | · | -2.3% | · | · | ·
N#Cc1ccccc1NC(=O)COC(=O)c1ccc2c(c1)OCO2 | 1.7% | ? | -3.3% | 0.0% | 1.7% | 3.5
CCOc1cc(/C=C/c2cc(C(=O)O)c3cc(C)ccc3n2)ccc1O | · | · | 4.3% | · | · | ·
COc1ccc(/C=N/Nc2nc3ccccc3[nH]2)c(OC)c1OC | ? | ? | 3.1% | ? | 0.1% | -1.8
CC(C)(C)c1ccc(CC(=O)N2CCC2(C)C(=O)NS(=O)(=O)c2ccc(F)cc2F)cc1 (configuration not stated) | -5.7% | -5.4% | ? | 6.5% | 29.5% | -50.9*
CCc1cccc(N2C(=O)N(CC(=O)NCc3cccc(OC)c3OC)c3ccccc3S2(=O)=O)c1 | 13µM* | ? | -12.0% | · | · | ·
Cc1cc(-c2nn(-c3ccccc3F)cc2CN2CCN(c3ccncc3)CC2)c(C)s1 | ? | ? | -30.0% | ? | 20.6µM* | -84.6*
COc1ccccc1C(=O)Nc1ccc2nc(N3CCC(C)CC3)cc(C)c2c1 | ? | 16.4µM* | -19.1% | · | · | ·
COc1cc2c(Nc3ccc(Cl)c(Cl)c3F)ncnc2cc1OCC1C[C@@H]2CN(C)C[C@H]2C1 | · | · | -21.2%[57.4 µM] | · | · | ·
Cc1cccc(-n2cc(CNCCc3nc(C)cc(C)n3)c(-c3cccc(F)c3)n2)c1 | 11.6µM* | 4.61µM* | ? | ? | ? | ?
Cc1ccc(OCCC(=O)Nc2cc(S(=O)(=O)N3CCOCC3)ccc2N2CCCC2)cc1 | ? | 14.6µM* | 22.5% | -4.7% | -2.6% | ?
O=C(CSc1nnnn1C1CCCC1)c1c[nH]c2ccccc12 | · | · | 18.9% | · | · | ·
CN1CC(=O)N(c2cccnc2)Cc2c(NCC3CCCCC3)ncnc21 | · | · | -0.8% | · | · | ·
O=C(NCCc1ccc(Cl)cc1)c1cccn1-c1nnc(N2CCCC2)s1 | 23.1µM* | ? | -28.1% | · | · | ·
CC(Nc1c[nH]c(=O)[nH]c1=O)c1ccccc1 (configuration not stated) | -12.9% | -27.1% | -24.0% | -1.4% | -2.5% | 19.2
O=C(CS(=O)(=O)c1ccccc1)Nc1nccs1 | -0.5% | -8.1% | ? | 5.5% | 2.9% | 12.2
SMILES | DT40 TDP1 CPT | DT40 TDP1 no CPT | 12-LOX inh | HT1080 IDH1KD tx | HT1080NT lethal | IL1B secr inh
O=c1c2cc(Br)ccc2nc(-c2cccc(C(F)(F)F)c2)n1O | 18.4µM* | 10.3µM* | ? | ? | ? | 73.2
CCCCOc1ccc(/C=N/Nc2cc(N3CCOCC3)nc(C)n2)cc1 | 18.4µM* | 20.6µM* | 0.0% | -3.1% | 1.1% | 14.3
CCN(CC(=O)NCCc1ccc(S(N)(=O)=O)cc1)Cc1nc2ccccc2c(=O)[nH]1 | 20.6µM* | ? | -11.6% | 0.1% | 7.6% | 15.0
Cc1ccc(Oc2nnc(-c3cccs3)c3ccccc23)cc1 | ? | 18.4µM* | -1.3% | 27.7% | 20.7% | 17.8
CCOC(=O)Cn1c(=N)n(CCOc2ccc(F)cc2)c2ccccc21 | 7.3% | -1.9% | ? | 16.8% | 23.0% | -3.7
Cc1ccc(CCNC(=O)c2cccn2-c2nnc(N3CCCCC3)s2)cc1 | · | · | -12.8% | · | · | ·
Cn1c(=O)c2c(ncn2CC(=O)NCC(c2cccs2)N2CCCC2)n(C)c1=O (configuration not stated) | · | · | 3.9% | · | · | ·
O=[N+]([O-])C1C(c2ccccc2)C12c1ccccc1-c1ccccc12 (configuration not stated) | 1.03µM* | 1.03µM* | · | 6.51µM* | 5.8µM* | -67.4*
COc1ccc(NC(=O)N2C[C@@H]3C[C@H](C2)c2c(NC(=O)c4cncnc4)ccc(=O)n2C3)cc1 | · | · | 0.0% | · | · | ·
CC(C)[C@H](NC(=O)c1ccc(C(C)(C)C)cc1)C(=O)N1CCN(Cc2ccc3c(c2)OCO3)CC1 | 3.66µM* | 3.66µM* | -13.1% | 18.4µM* | ? | -72.3*
O=C(C1CCC(=O)N(C2CCCC2)C1)N1CCN(c2ccccc2Cl)CC1 (configuration not stated) | -21.5% | 5.4% | 7.3% | 0.7% | -1.3% | 16.0
CCCc1ccc(-c2ccc(C3CCC(CC)CC3)cc2)nc1 (configuration not stated) | · | · | 2.5% | · | · | ·
O=C(c1cc(C(F)(F)F)cc(C(F)(F)F)c1)N1CCC[C@@]2(CCN(Cc3ccncc3)C2)C1 | -12.8% | ? | -10.0%[57.4 µM] | · | · | ·
Cc1cc(=O)n(CC(=O)N2CC[C@](C)(O)C(C)(C)C2)c2ccccc12 | · | · | 10.7% | · | · | ·
CC(C)(C)N1CC(C(=O)Nc2ccc3c(c2)CCC3)CC1=O (configuration not stated) | · | · | -18.3% | · | · | ·
